From PubChem BioAssay (NCATS)
Records with an inconclusive call do not appear. The source made the active and inactive calls. Unless noted, calls follow the shape of the dose curve; as a rule, active = well fitted cell-killing curve with a large enough effect; inconclusive = small, poorly fitted or top-dose-only effect; inactive = flat fitted curve, though single readings scatter.

Key:
[1] = Cell Viability - LYMP2-025 (AID 976);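 also: series mostly up to about 92 µM; plate controls were DMSO only for no effect and tetraoctylammonium bromide control for full effect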
Procedure, shortened: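 Seed 2500 LYMP2-025 cells/well; 5 hr at 37 C; add compound; 24 hr at 37 C; add CellTiter-Glo; 30 min RT; read luminescence. AC50 from Hill-modelled concentration-response.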

[2] = Cell Viability - LYMP2-002 (AID 977);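 also: series mostly up to about 92 µM; plate controls were DMSO only for no effect and 92 µM tetraoctylammonium bromide for full effect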
Procedure, shortened: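 Luminescent ATP readout (CellTiter-Glo, 30 min room temperature) after 24 h compound exposure at 37 C of a human lymphoblastoid line, 2500 cells/well. AC50 values derived by standard Hill fitting of qHTS concentration-response data.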

[3] = Cell Viability - LYMP2-006 (AID 978); also: series mostly up to about 92 µM; % is scaled to controls: 0 for no effect and ±100 for the full control effect; nearly all actives have a fitted effect of over 60% in size
Procedure, shortened: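 qHTS, 1536-well; 2500 cells/well, 5 hr 37 C; cpd 24 hr 37 C; CellTiter-Glo 30 min RT; luminescence. Tetraoctylammonium bromide pos. ctrl. AC50 via Hill eqn.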

[4] = Cell Viability - LYMP2-007 (AID 979);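 also: cells exposed to compound for 24 h before reading; 0% = DMSO only and the negative end = 92 µM tetraoctylammonium bromide; nearly all actives have a fitted effect of over 60% in size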
Procedure, shortened: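 Luminescent ATP signal (CellTiter-Glo) serves as the viability read-out after 24 hr compound treatment of lymphoblastoid cells in complete medium at 37 C. Concentration-response data were fitted to the Hill equation to give AC50 values.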

[5] = Cell Viability - LYMP2-008 (AID 980); also: % is scaled to controls: 0 for no effect and ±100 for the full control effect; nearly all actives have a fitted effect of over 60% in size
Procedure, shortened: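 qHTS, human lymphoblastoid line, 2500 cells/well; 5 hr preincubation, 24 hr compound, 37 C. CellTiter-Glo ATP luminescence. AC50 via Hill equation. Tetraoctylammonium bromide positive control.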

[6] = Cell Viability - LYMP2-010 (AID 981); also: % is scaled to controls: 0 for no effect and ±100 for the full control effect; nearly all actives have a fitted effect of over 55% in size
Procedure, shortened: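 Luminescent ATP signal (CellTiter-Glo) served as the viability read-out. Cells of the human lymphoblastoid line were treated with compound over a concentration range for 24 hours at 37 C, and AC50 values came from Hill-equation modeling.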

[7] = Cell Viability - LYMP2-012 (AID 982);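 also: cellular ATP by luciferase luminescence where a drop means cytotoxicity; cells exposed to compound for one day before reading; 0% = DMSO only and full loss = 92 µM tetraoctylammonium bromide; nearly all actives have a fitted effect of over 55% in size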
[8] = Cell Viability - LYMP2-014 (AID 983);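 also: series mostly up to about 92 µM; plate controls were DMSO only for no effect and 92 µM tetraoctylammonium bromide for full effect; nearly all actives have a fitted effect of over 50% in size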
Procedure, shortened: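 Luminescent ATP signal (CellTiter-Glo, 30 min at room temperature) serves as the viability read-out after 24 hr compound exposure at 37 C. Cells were seeded at 2500 per well and settled 5 hr beforehand.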

[9] = Cell Viability - LYMP2-016 (AID 984); also: % is scaled to controls: 0 for no effect and ±100 for the full control effect; nearly all actives have a fitted effect of over 55% in size
Procedure, shortened: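 qHTS, 1536-well: 2500 LYMP2-016 cells/well, 5 hr 37 C, compound added, 24 hr 37 C, CellTiter-Glo 30 min RT, luminescence. Tetraoctylammonium bromide positive control. AC50 via Hill fit.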

[10] = Cell Viability - LYMP2-018 (AID 985);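 also: plate controls were DMSO only for no effect and tetraoctylammonium bromide at 92 µM for full effect; nearly all actives have a fitted effect of over 50% in size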
Procedure, shortened: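 Luminescent ATP signal (CellTiter-Glo, read after 30 min at room temperature) reports viable cells after 24 hr compound treatment at 37 C. Concentration-response data were fitted to the standard Hill equation for AC50.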

[11] = Cell Viability - LYMP2-020 (AID 986);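 also: series mostly up to about 92 µM; plate controls were DMSO only for no effect and tetraoctylammonium bromide at 92 µM for full effect; nearly all actives have a fitted effect of over 55% in size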
Procedure, shortened: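 Luminescent ATP signal (CellTiter-Glo, 30 min at room temperature) is the read-out after 24 h compound treatment of lymphoblastoid cells at 37 C. AC50 values come from Hill-equation fits across concentrations.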

[12] = Cell Viability - LYMP2-024 (AID 988);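 also: plate controls were DMSO only for no effect and 92 µM tetraoctylammonium bromide for full effect; nearly all actives have a fitted effect of over 60% in size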
Procedure, shortened: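 Steps: seed 2500 cells/well, 5 hr 37 C; add compound, 24 hr 37 C; add CellTiter-Glo, 30 min room temperature; read luminescence. AC50 derived by Hill modelling of concentration-dependent ATP loss.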

[13] = Cell Viability - LYMP2-026 (AID 989); also: % is scaled to controls: 0 for no effect and ±100 for the full control effect; nearly all actives have a fitted effect of over 50% in size
Procedure, shortened: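 Luminescent ATP signal (CellTiter-Glo, 30 min room temperature) measures viable lymphoblastoid cells after 24 hr compound treatment at 37 C. Decreased ATP reflects acute toxicity; AC50 values come from Hill-equation modeling.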

[14] = Cell Viability - LYMP1-002 - Assay at 24 hr (AID 993); also: % is scaled to controls: 0 for no effect and ±100 for the full control effect
Procedure, shortened: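 Cells plated 2500/well, 5 hr 37 C; compounds added, 24 hr 37 C; CellTiter-Glo added, 30 min RT; luminescence read. Tetraoctylammonium bromide positive control. Hill-equation AC50.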

[15] = Cell Viability - LYMP1-002 - Assay at 40 hr (AID 994)
Procedure, shortened: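 Luminescent ATP signal served as the viability readout, with decreases taken as toxicity. Cells were treated with compounds across a concentration range for 40 hours at 37 C, and AC50 values came from standard Hill modeling.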

[16] = qHTS Assay for Identification of Small Molecule Inducers of Hypoxia Response (AID 2120; active = well fitted curve in the direction sought with a large enough effect in the signal ratio, with a control signal flat, not every such curve was filed as active; the % refers to the signal ratio; also: 0% is about no effect)
Procedure, shortened: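 ME-180 HRE-bla cells plated in Opti-MEM/0.5% dialyzed FBS, rested 4-5 h, then dosed with compound titrations by pin tool. After 17 h at 37 degrees C, CCF4 dye loaded 2.5 h at RT; 460/530 nm ratio gave %Activity and AC50.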

[17] = target: Androgen receptor (Homo sapiens) (UniProt P10275); experiment: qHTS assay for small molecule agonists of androgen receptor signaling (AID 588515; active = well fitted curve in the direction sought with a large enough effect in the signal ratio, with a control signal flat; the % refers to the signal ratio; also: % is scaled to controls: 0 for no effect and ±100 for the full control effect); conditions: AR-UAS-bla HEK293, beta-lactamase ratio, agonist 16 h; active compounds read high
Chain of Androgen receptor (Homo sapiens) (P10275 whole entry, looked up): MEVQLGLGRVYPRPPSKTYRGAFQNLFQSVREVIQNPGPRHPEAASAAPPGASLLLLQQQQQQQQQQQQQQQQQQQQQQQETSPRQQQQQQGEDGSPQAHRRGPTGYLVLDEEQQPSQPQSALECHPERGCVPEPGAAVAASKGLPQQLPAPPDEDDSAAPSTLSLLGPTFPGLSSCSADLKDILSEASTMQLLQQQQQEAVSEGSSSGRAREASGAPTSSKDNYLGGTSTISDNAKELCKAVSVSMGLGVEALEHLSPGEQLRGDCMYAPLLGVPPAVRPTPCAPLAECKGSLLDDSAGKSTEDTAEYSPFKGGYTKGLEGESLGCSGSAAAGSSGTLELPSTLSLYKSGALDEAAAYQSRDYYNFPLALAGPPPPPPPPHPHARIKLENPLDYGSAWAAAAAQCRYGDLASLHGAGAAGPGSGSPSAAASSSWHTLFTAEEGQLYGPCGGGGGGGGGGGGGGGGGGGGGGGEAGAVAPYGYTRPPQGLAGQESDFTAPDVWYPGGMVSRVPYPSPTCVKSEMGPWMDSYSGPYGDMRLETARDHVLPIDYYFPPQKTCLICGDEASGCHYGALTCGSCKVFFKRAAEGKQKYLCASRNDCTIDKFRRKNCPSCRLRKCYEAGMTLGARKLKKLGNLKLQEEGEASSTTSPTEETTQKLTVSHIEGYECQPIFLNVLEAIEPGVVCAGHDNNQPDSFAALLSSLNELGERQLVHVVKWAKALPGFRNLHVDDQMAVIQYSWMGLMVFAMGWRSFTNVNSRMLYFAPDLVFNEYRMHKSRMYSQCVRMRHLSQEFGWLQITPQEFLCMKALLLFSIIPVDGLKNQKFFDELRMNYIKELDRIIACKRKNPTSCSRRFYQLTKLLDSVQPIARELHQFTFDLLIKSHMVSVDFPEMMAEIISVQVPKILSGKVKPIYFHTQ
Procedure, shortened: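 EC50 and efficacy came from Hill fits of titrations (up to 92 uM) normalized to 30 nM R1881 as 100% and DMSO as 0%. Compound exposure was 16 h at 37 C on AR-UAS-bla HEK293 cells, with a 405/460/530 nm CCF4 fluorescence read.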

[18] = Cell Viability - LYMP2-022 (AID 987)
Procedure, shortened: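 qHTS: human lymphoblastoid cells 2500/well; 5 hr 37 C; cpd added; 24 hr 37 C; CellTiter-Glo, 30 min RT; luminescence. AC50 via Hill fit; tetraoctylammonium bromide positive ctrl.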

CCCOCC(C)O (stereo not given)
inactive: Potency [1] | Potency [2] | Potency [3] | Potency [4] | Potency [5] | Potency [6] | Potency [7] | Potency [8] | Potency [9] | Potency [10] | Potency [11] | Potency [12] | outcome [13] | Potency [14] | Potency [15] | outcome [16] | activation [17] -4.67%

CSc1ccc(C=O)cc1
inactive: Potency [1] | Potency [2] | Potency [3] | Potency [4] | Potency [5] | Potency [6] | Potency [7] | Potency [8] | Potency [9] | Potency [10] | Potency [11] | Potency [18] | Potency [12] | outcome [13] | Potency [14] | Potency [15] | outcome [16]

Cc1cccc(Br)c1
inactive: Potency [1] | Potency [2] | Potency [3] | Potency [4] | Potency [5] | Potency [6] | Potency [7] | Potency [8] | Potency [9] | Potency [10] | Potency [11] | Potency [18] | Potency [12] | outcome [13] | Potency [14] | Potency [15] | outcome [16]

C=CC(=O)OCCCC
inactive: Potency [1] | Potency [2] | Potency [3] | Potency [4] | Potency [5] | Potency [6] | Potency [7] | Potency [8] | Potency [9] | Potency [10] | Potency [11] | Potency [18] | Potency [12] | outcome [13] | Potency [14] | Potency [15] | outcome [16]

CC(C)C=O
inactive: Potency [1] | Potency [2] | Potency [3] | Potency [4] | Potency [5] | Potency [6] | Potency [7] | Potency [8] | Potency [9] | Potency [10] | Potency [11] | Potency [18] | Potency [12] | outcome [13] | Potency [14] | Potency [15] | outcome [16]

Cc1c(N)cccc1N
inactive: Potency [1] | Potency [2] | Potency [3] | Potency [4] | Potency [5] | Potency [6] | Potency [7] | Potency [8] | Potency [9] | Potency [10] | Potency [11] | Potency [18] | Potency [12] | outcome [13] | Potency [14] | Potency [15] | outcome [16]

Nc1nc(CC(=O)O)cs1
inactive: Potency [1] | Potency [2] | Potency [3] | Potency [4] | Potency [5] | Potency [6] | Potency [7] | Potency [8] | Potency [9] | Potency [10] | Potency [11] | Potency [18] | Potency [12] | outcome [13] | Potency [14] | outcome [16]

CCCCCCCCN
inactive: Potency [1] | Potency [2] | Potency [3] | Potency [4] | Potency [5] | Potency [6] | Potency [7] | Potency [8] | Potency [9] | Potency [10] | Potency [11] | Potency [18] | Potency [12] | outcome [13] | Potency [14] | outcome [16]

ON=C1CCCCC1
inactive: Potency [1] | Potency [2] | Potency [3] | Potency [4] | Potency [5] | Potency [6] | Potency [7] | Potency [8] | Potency [9] | Potency [10] | Potency [11] | Potency [18] | Potency [12] | outcome [13] | Potency [14] | Potency [15] | outcome [16]

N#Cc1ccccc1
inactive: Potency [1] | Potency [2] | Potency [3] | Potency [4] | Potency [5] | Potency [6] | Potency [7] | Potency [8] | Potency [9] | Potency [10] | Potency [11] | Potency [18] | Potency [12] | outcome [13] | Potency [14] | Potency [15] | outcome [16]

CCOc1ccc(NC(C)=O)cc1N
inactive: Potency [1] | Potency [2] | Potency [3] | Potency [5] | Potency [6] | Potency [7] | Potency [8] | Potency [9] | Potency [10] | Potency [11] | Potency [12] | outcome [13] | Potency [14] | Potency [15] | outcome [16] | activation [17] 0.896%

CC(C)Cc1nccs1
inactive: Potency [1] | Potency [2] | Potency [3] | Potency [4] | Potency [5] | Potency [6] | Potency [7] | Potency [8] | Potency [9] | Potency [10] | Potency [11] | Potency [18] | Potency [12] | outcome [13] | Potency [14] | Potency [15] | outcome [16]

CC(=O)OC(C)=O
inactive: Potency [1] | Potency [2] | Potency [3] | Potency [4] | Potency [5] | Potency [6] | Potency [7] | Potency [8] | Potency [9] | Potency [10] | Potency [11] | Potency [18] | Potency [12] | outcome [13] | outcome [16]

CC(C)(C)OCC1CO1 (stereo not given)
inactive: Potency [1] | Potency [2] | Potency [3] | Potency [4] | Potency [5] | Potency [6] | Potency [7] | Potency [8] | Potency [9] | Potency [10] | Potency [11] | Potency [18] | Potency [12] | outcome [13] | Potency [14] | Potency [15] | outcome [16]

CCC1CO1 (stereo not given)
inactive: Potency [1] | Potency [2] | Potency [3] | Potency [4] | Potency [5] | Potency [6] | Potency [7] | Potency [8] | Potency [9] | Potency [10] | Potency [11] | Potency [18] | Potency [12] | outcome [13] | Potency [14] | outcome [16]

NS(=O)(=O)O
inactive: Potency [1] | Potency [2] | Potency [3] | Potency [4] | Potency [5] | Potency [6] | Potency [7] | Potency [8] | Potency [9] | Potency [10] | Potency [11] | Potency [18] | Potency [12] | outcome [13] | Potency [14] | Potency [15] | outcome [16]

Cc1ccccc1C#N
inactive: Potency [1] | Potency [2] | Potency [3] | Potency [4] | Potency [5] | Potency [6] | Potency [7] | Potency [8] | Potency [9] | Potency [10] | Potency [11] | Potency [18] | Potency [12] | outcome [13] | Potency [14] | Potency [15] | outcome [16]

CC1(N)CCC(C(C)(C)N)CC1 (stereo not given)
inactive: Potency [1] | Potency [2] | Potency [3] | Potency [4] | Potency [5] | Potency [6] | Potency [7] | Potency [8] | Potency [9] | Potency [10] | Potency [11] | Potency [18] | Potency [12] | outcome [13] | Potency [14] | Potency [15] | outcome [16]
